This is a sample that favours compounds with a hit; in the whole collection about 2.7% have one here.
A549 tox: A549 cytotoxicity, counter-screen for Nrf2 inhibitors. AID 504648. Potency, µM (top dose mostly 46 µM), for inactives: at the top dose activity change, negative = cytotoxicity, usual class: inhibitors. A549 ARE-Fluc cells, CellTiter-Fluor viability, 18-24 h. 0.16% of 390,000 active; also: potency is read from the fitted curve at half-maximal effect; % is scaled to controls: 0 for no effect and ±100 for the full control effect
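A549 ARE-Fluc cells in 5% FBS OPTI-MEM, 5000 cells/well, rested 2 h then exposed to compounds in concentration-response for 18-24 h at 37 °C. Viability by CellTiter-Fluor fluorescence (Ex 405/Em 525) after 30 min; luciferase luminescence (BugLite, 15 min, RT) read afterwards.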
Nrf2 block: inhibitors of Nrf2 signaling; A549 ARE-Fluc reporter, luciferase luminescence, 18-24 h; Potency, µM (titrated, usually from 46 µM), for inactives: at the highest dose activity change, negative = inhibition, most hits filed as inhibitors; 2.1% of 360,000 active; also: potency is read from the fitted curve at half-maximal effect; % is scaled to controls: 0 for no effect and ±100 for the full control effect; nearly all actives have a fitted effect of over 60% in size
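In this cell-based qHTS, ARE-driven firefly luciferase in A549 cells reports Nrf2 activity; the luminescent signal after BugLite lysis is the measured value, with a prior CellTiter-Fluor read for cell health.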
Nrf2 ARE act: activates Nrf2 signaling | 0.31% of 410,000 active | Potency, µM (series often up to 46.1 µM), for the others: top-dose activation, usual class: activators | AID 624171 | AREc32 ARE-luciferase reporter (MCF7-derived line), luminescence, 24 h; also: potency is read from the fitted curve at half-maximal effect; % of control where 0% means no effect; nearly all actives have a fitted effect of over 65% in size
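AREc32 cells carrying an ARE-driven firefly luciferase, 1000 cells/well in OPTI-MEM with 5% FBS, dosed after overnight attachment and incubated 24 hr at 37 deg C. Steady-Glo luminescence read after 30 min at RT.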
12-LOX inh: blocks human arachidonate 12S-lipoxygenase; P18054; purified 12hLO, xylenol orange hydroperoxide absorbance; Potency, µM (doses to about 108 µM), for the others: at the top dose activity change, negative = inhibition, most hits filed as inhibitors; 1.1% of 580,000 active; also: potency is read from the fitted curve at half-maximal effect; % is scaled to controls: 0 for no effect and ±100 for the full control effect
Target sequence (P18054 whole entry, looked up): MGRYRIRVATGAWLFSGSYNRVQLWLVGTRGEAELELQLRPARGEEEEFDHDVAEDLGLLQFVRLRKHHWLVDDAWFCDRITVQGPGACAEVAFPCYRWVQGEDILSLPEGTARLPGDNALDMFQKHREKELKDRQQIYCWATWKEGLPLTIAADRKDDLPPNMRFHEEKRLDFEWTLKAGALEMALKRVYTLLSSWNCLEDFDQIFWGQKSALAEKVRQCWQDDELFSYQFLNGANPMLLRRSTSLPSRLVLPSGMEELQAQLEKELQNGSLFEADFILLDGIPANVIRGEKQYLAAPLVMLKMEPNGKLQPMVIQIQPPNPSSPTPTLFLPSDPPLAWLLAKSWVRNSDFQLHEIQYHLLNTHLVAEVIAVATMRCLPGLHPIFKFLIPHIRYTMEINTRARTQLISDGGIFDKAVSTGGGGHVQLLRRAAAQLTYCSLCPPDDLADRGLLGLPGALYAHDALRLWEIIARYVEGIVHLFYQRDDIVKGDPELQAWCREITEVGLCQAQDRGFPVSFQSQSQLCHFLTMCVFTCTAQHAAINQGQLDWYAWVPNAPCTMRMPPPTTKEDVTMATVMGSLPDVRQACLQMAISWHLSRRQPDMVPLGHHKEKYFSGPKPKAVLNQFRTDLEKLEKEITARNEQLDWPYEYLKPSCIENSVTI
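Purified human 12hLO (150 nM final) in 25 mM Hepes, 0.01% Triton X-100, pH 7.0 was preincubated 15 min at room temperature with compound. Then 40 uM arachidonic acid was added, 30 min. Hydroperoxide was read by Fe-XO absorbance ratio 573/405 nm.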
ERG-DNA inh: ERG Ets/DNA interaction inhibition | P11308 | fluorescence polarization, His-ERG Ets domain / labelled DNA | Potency, µM (doses to about 76.9 µM), inactives show at the top dose FP activity, negative = inhibition, usual class: inhibitors | 0.028% of 370,000 active | AID 624246; active = well fitted inhibition curve with a large enough effect in the polarisation, with a control signal flat; inconclusive = small, poorly fitted or top-dose-only effect, or effect the other way, or a change in a side signal; inactive = no such curve, though single readings can be large or run the other way; the % refers to the polarisation;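 also: polarization taken with two DNA probes labelled with fluorescein and Texas red; potency is read from the fitted curve at half-maximal effect; % of control where 0% means no effect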
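His-tagged ERG Ets domain (1 uM in the protein solution; 300mM KCl, 50mM Tris-HCl, 1mM EDTA, 1mM DTT, pH 7.5) received compound, then a probe mix of 5 nM fluorescein-DNA and 100nM Texas-615-DNA. Fluorescence polarization was read for both dyes.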
LDHA inh: inhibitors of human lactate dehydrogenase A. P00338. purified LDHA, NADH/diaphorase-resazurin fluorescence; active compounds read low. activity change, % (values are at about 110 or 230 µM). 0.15% of 480,000 active. AID 1347041; in the data active = activity change below about -30%; inconclusive = mostly about -25% to -30%;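 also: plate controls were DMSO wells for no effect and wells without enzyme for full effect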
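LDH5 2 nM; NADH 0.06 mM, pyruvate 0.2 mM; 200 mM Tris pH 7.4, EDTA, Tween-20; 5 min RT. Detection: diaphorase 0.133 mg/mL + resazurin 37 µM, fluorescence ex540/em590 at 0 and 20 min; normalized to enzyme-free and DMSO wells.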
* = called active by the depositor; u = inconclusive; x = no result given. Unless noted, calls follow the shape of the dose curve; as a rule, active = well fitted curve in the direction sought with a large enough effect; inconclusive = small, poorly fitted or top-dose-only effect, or another doubt; inactive = no such curve, though single readings can be large; an effect the other way counts as inactive or inconclusive.

SMILES | A549 tox | Nrf2 block | Nrf2 ARE act | 12-LOX inh | ERG-DNA inh | LDHA inh
COC(=O)C1=C(C)OC(N)=C(C#N)C1c1ccc(C(=O)OC)cc1 (configuration not stated) | x | x | x | u | x | 20
O=C(O)COc1ccc(/C=N/O)cc1 | x | x | x | u | x | -1
COc1ccc(NC(=O)CN2CCCN(S(=O)(=O)c3ccc(Br)cc3)CC2)c(OC)c1 | 18µM* | 21µM* | 3% | -25% | 8% | -6
COc1ccc(OC)c2sc(NC(=O)CCSc3ccccc3)nc12 | 4% | -9% | 4% | 17% | 24% | -3
O=C1CCSc2ccc(C(=O)NO)cc2N1 | x | x | x | 40µM* | x | -2
COc1ccccc1CNS(=O)(=O)c1ccc(-c2cc(C)no2)cc1 | 0% | 1% | 0% | 0% | 6% | -1
Cc1cc(NC(=O)CCN2CCN(C/C=C/c3ccccc3)CC2)ccc1Br | -17% | -7% | 6% | 6.3µM* | 21% | -1
O=C(O)c1cccc(NC(=S)NC(=O)C(c2ccccc2)c2ccccc2)c1 | 14% | 23% | 0% | 28µM* | -14% | -3
O=C1c2ccc(Br)cc2C(=O)N1c1ccc(Cc2ccncc2)cc1 | -14% | 21µM* | 2% | 44% | 14% | -8
CN1CCN(c2ncc3nc(-c4cn(C)c5ccccc45)c(=O)n(-c4ccccc4)c3n2)CC1 | x | x | x | 6.3µM* | x | x
Cc1ccc(C)c(NC(=O)CCC(=O)N/N=C/c2ccc[nH]2)c1 | -13% | u | 0% | 6% | 0% | 1
COc1ccc(NC(=O)c2cccc3c2CCN3C(=O)c2ccc(F)cc2)c(OC)c1 | x | x | x | 42% | x | x
COc1ccc(NS(=O)(=O)c2cc(OC)ccc2NC(=O)c2cc(C)oc2C)cc1 | -26% | u | -1% | 35µM* | 1% | 3
C=Cc1ccc(Cn2c(C(=O)O)c(CNCc3ccccc3)c3ccc(C)cc32)cc1 | 16µM* | u | -2% | u | 3% | 1
Cc1nn(-c2ccc(F)cc2)c(Cl)c1C(=O)OC(C)C(=O)N(C)C1CCCCC1 (configuration not stated) | -7% | 18µM* | 9% | 12% | 2% | -2
Cc1cc(C)n(Cc2ccc(C(=O)Nc3cccc(Br)c3)o2)n1 | u | 23µM* | 0% | u | 4% | -7
Cc1cccc(-n2ncc3c2CCCC3NC(=O)CCc2ccncc2)c1C (configuration not stated) | -7% | 5.8µM* | -1% | 5% | 4% | 0
COc1ccc2c(c1)c(CC(=O)Nc1ccccc1OC)c(C)n2C(=O)c1ccc(Cl)cc1 | -1% | -22% | 3% | -14% | 5% | -3
O=C(NCC(O)c1ccc(F)cc1F)c1cnccn1 (configuration not stated) | x | x | x | u | x | 8
S=C(NCc1ccc(Cl)cc1)Nc1ccccc1 | -3% | 27% | 0% | u | 0% | 0
COc1ccc(/C(N)=N/OC(=O)c2ccco2)cc1OC | -3% | u | u | 9% | -19% | -12
CCC(=O)Nc1nc2nc(C)cc(=O)n2[nH]1 | 1% | 11% | 1% | u | -11% | -7
Cc1ccc(OCCn2c(CCNC(=O)C3CCCCC3)nc3ccccc32)cc1 | -9% | u | x | x | -2% | -1
Cc1ccccc1CN1CCC2(CC1)OC(=O)N(Cc1ccc(O)cc1)C2(C)c1ccccc1 (configuration not stated) | x | x | x | -2% | x | x
O=C(CS(=O)(=O)Cc1ccccc1)Nc1cc(F)cc(F)c1 | x | x | x | u | x | 3
SMILES | A549 tox | Nrf2 block | Nrf2 ARE act | 12-LOX inh | ERG-DNA inh | LDHA inh
Cc1cccc(C(=O)Nc2ccc3nc(SCC(=O)N4CCCC4)sc3c2)c1 | -19% | 18µM* | 6% | u | 0% | 6
CC(C)C(=O)Nc1cc(S(=O)(=O)Nc2ccc(Cl)cc2)ccc1Cl | -15% | u | -1% | -16% | 12% | -12
CCCN1C(C(=O)c2ccccc2)=C(OC(=O)c2ccc(C)cc2)c2ccccc2S1(=O)=O | u | 23µM* | -2% | -13% | 0% | -4
CC(CCc1ccccc1)NC(=O)c1ccc[n+]([O-])c1 (configuration not stated) | x | x | x | 4% | x | 3
CC(/C=N/NC(=O)c1cnccn1)=C\c1ccco1 | -12% | 24% | 8.9µM* | 464% | 4% | 17
N#CCOc1nc(-c2ccco2)c2c(c1C#N)CCC2 | x | x | x | u | x | 1
COC(=O)c1c(C)oc2ccc(N(C(=O)c3ccncc3)S(=O)(=O)c3ccc4ccccc4c3)cc12 | -23% | 23µM* | 3% | 9% | -6% | -9
CCCCC(=O)Nc1ccc(C(=O)NNC(=O)c2ccc(C)c(Br)c2)cc1 | -2% | -22% | 0% | -15% | -12% | -47*
Cc1cc(CC(C)CC(C)(C)C)n(O)c(=O)c1 (configuration not stated) | x | x | x | x | x | -3
O=C(N/N=C/C(Br)=C\c1ccccc1)c1ccc2nc[nH]c2c1 | 13% | -11% | 22µM* | 7% | -2% | -1
COc1ccc(/C(C)=N/NC(=S)NCc2ccco2)cc1 | 1% | 5% | 4% | 40µM* | 5% | -3
N#Cc1ccc(C(=O)NCCc2cccnc2)cc1 | x | x | x | -4% | x | 2
CCOC(=O)c1c(-c2cccs2)csc1N | -4% | -11% | 0% | 45µM* | 4% | 23
COc1cc2[nH]c3c(N4CCN(c5ccccn5)CC4)ncnc3c2cc1OC | -7% | u | 4% | x | u | 0
Cc1ccc(NCC(=O)Nc2ccc(F)c(Cl)c2)cc1S(=O)(=O)N1CCOCC1 | x | x | 4% | 12% | x | -2
Cc1ccc(C(c2sc3nc(-c4ccco4)nn3c2O)N2CCOCC2)cc1 (configuration not stated) | -3% | x | 2% | 14µM* | -5% | 2
O=C(Cc1ccccc1)N/N=C/c1ccc(-c2ccc([N+](=O)[O-])cc2)o1 | 3% | -7% | 0% | -3% | 6% | -8
COc1ncc2nc(-c3cn(C)c4ccccc34)c(=O)n(Cc3ccc(F)cc3)c2n1 | x | x | x | 0% | x | x
CN(C)c1ccc(/C=C/c2nc3ccccc3s2)cc1 | -4% | u | -3% | 14% | -4% | -3
CN(C)CCCn1c(=S)[nH]c2sc3c(c2c1=O)CCCC3 | 1% | 11% | 6% | 14µM* | 4% | 3

Assay outcomes (PubChem)
